Results from ChEMBL document CHEMBL1157539, “Thousands of chemical starting points for antimalarial lead identification” (Nature, 2010).

Test system: Plasmodium falciparum
Test: GSK_TCMDC: Inhibition of Plasmodium falciparum 3D7 in whole red blood cells, using parasite LDH activity as an index of growth. Test compounds present at 2uM
Assay type: functional

**Q.** Which Inhibition does the source give for `CCc1ccc(O)c(-c2cc(C(=O)Nc3ccc(OC)c(Cl)c3)[nH]n2)c1` here?
**A.** The Inhibition was 93%.

**Q.** With `CCOC(=O)NC1=NC(C)(C)N(OCCCOc2ccc(C)cc2C)C(NC(=O)OCC)=N1` as the compound, how does the Inhibition read?
**A.** Its Inhibition is 95%.

**Q.** For `CN1CCC(C(=O)N(Cc2ccc(-c3ccc(CNCCc4ccc(S(C)(=O)=O)cc4)cn3)cc2)C2Cc3ccccc3C2)CC1.O=C(O)C(F)(F)F`, which Inhibition is on record?
**A.** Its Inhibition is 98%.

**Q.** How did the Inhibition turn out when `COc1ccc2[nH]ccc(=NN=Cc3ccc(F)cc3)c2c1` was run?
**A.** The Inhibition was 98%.

**Q.** For `CC(=O)c1ccc(Nc2c(C(N)=O)cnc3cc(-c4c(C)noc4C)ccc23)cc1`, which Inhibition is on record?
**A.** The Inhibition was 99%.

**Q.** With `Cc1cc(NCCc2ccccc2)nc(NC(=N)Nc2ccc(Cl)cc2)n1` as the compound, how does the Inhibition read?
**A.** Its Inhibition is 100%.

**Q.** How did the Inhibition turn out when `Cc1ccc(/C=C/C(=O)N2CCC(CCN3CCC(c4c[nH]c5ccccc45)CC3)CC2)cc1C` was run?
**A.** The Inhibition was 94%.

**Q.** Which Inhibition does the source give for `CCC1CCCCN1S(=O)(=O)c1ccc(OC)c(N2CCN(C(=O)C(Cl)(Cl)Cl)CC2)c1` (stereo unspecified) here?
**A.** The Inhibition was 89%.

**Q.** For `COC(=O)c1ccc2nc(-c3cc(OC)c(O)c(C(=O)NC4CCN(Cc5ccccc5)CC4)c3)[nH]c2c1`, which Inhibition is on record?
**A.** The Inhibition was 85%.

**Q.** For `O=C(Nc1cccc(N2CCC(NCc3cccnc3)CC2)c1)c1cccc(C(F)(F)F)c1`, which Inhibition is on record?
**A.** Its Inhibition is 98%.

**Q.** For `CCCC(C)NC[C@@H](O)[C@H](Cc1ccccc1)NC(=O)c1cc(NCC)cc(N2CCCCS2(=O)=O)c1.Cl` (stereo partly specified), which Inhibition is on record?
**A.** The Inhibition was 100%.

**Q.** Which Inhibition does the source give for `CC(=O)N[C@H](C(=O)Nc1ccc(-c2cccc(-c3nc4cccc(C)c4[nH]3)c2)cc1)C(C)C` here?
**A.** The Inhibition was 89%.

**Q.** `CC(C)(C)Oc1ccc(CC2NC3(C(=O)N(Cc4ccc(C(C)(C)C)cc4)c4ccccc43)C3C(=O)N(c4ccc(Br)cc4)C(=O)C23)cc1` (stereo unspecified) was tested. Which Inhibition did it give?
**A.** Its Inhibition is 94%.

**Q.** `Cl.O=C(NCc1ccc(C(=O)N2CCC(N3CCCCC3)CC2)cc1)c1cc(-c2cccc(C(F)(F)F)c2)ccc1O` was tested. Which Inhibition did it give?
**A.** Its Inhibition is 100%.

**Q.** How did the Inhibition turn out when `Cc1cccc2nc(-c3cccc(-c4cccc(CNCCCN5CCCC5=O)c4)c3)[nH]c12.O=C(O)C(F)(F)F` was run?
**A.** The Inhibition was 100%.

**Q.** How did the Inhibition turn out when `Cc1nc(N2CCC(C)CC2)c2c3c(sc2n1)CCCC3` was run?
**A.** Its Inhibition is 93%.

**Q.** Which Inhibition does the source give for `Cc1cc(Nc2ccncc2)n2nc(C)c(-c3ccccc3Cl)c2n1` here?
**A.** Its Inhibition is 99%.

**Q.** With `COc1ccc(NC(=O)[C@H](CC(C)C)Nc2cc(C)nc(NCCc3ccccc3)n2)cc1.O=C(O)C(F)(F)F` as the compound, how does the Inhibition read?
**A.** The Inhibition was 100%.

**Q.** For `Cc1ccccc1C1CCN(C2CCC(NC(=O)C3=Cc4ccccc4OC3)CC2)CC1` (stereo unspecified), which Inhibition is on record?
**A.** The Inhibition was 91%.

**Q.** `Clc1ccc(CNCCCCCCNCc2ccc(Cl)cc2)cc1.O=C(O)c1ccc2ccccc2c1O` was tested. Which Inhibition did it give?
**A.** The Inhibition was 96%.

**Q.** `Cc1ccc(NC(=O)c2ccc3ncccc3c2)cc1OC1CCN(CCC(C)C)CC1.O=C(O)C(F)(F)F` was tested. Which Inhibition did it give?
**A.** The Inhibition was 94%.

**Q.** With `COc1ccc2nccc([C@@H](O)CN3CCC(NS(=O)(=O)c4cc(Br)c(Br)s4)CC3)c2c1` as the compound, how does the Inhibition read?
**A.** The Inhibition was 92%.

**Q.** Which Inhibition does the source give for `COc1cc2nc(NCCc3ccccc3)nc(NC(C)c3ccccc3)c2cc1OC` (stereo unspecified) here?
**A.** Its Inhibition is 99%.

**Q.** With `Clc1ccc(-c2cnc3ccc(NCCc4cccnc4)nn23)cc1` as the compound, how does the Inhibition read?
**A.** Its Inhibition is 97%.

**Q.** For `O=C(Nc1ccc([N+](=O)[O-])cc1)Nc1cc(C(F)(F)F)ccc1F`, which Inhibition is on record?
**A.** Its Inhibition is 89%.

**Q.** With `CCC(CC)(Cc1ccccc1)NC(=O)[C@H](CC1CCCCC1)Nc1ccc(C#N)c2ccccc12.O=C(O)C(F)(F)F` as the compound, how does the Inhibition read?
**A.** Its Inhibition is 95%.

Test system: Plasmodium falciparum
Test: GSK_TCMDC: Inhibition of Plasmodium falciparum Dd2 in whole red blood cells, using parasite LDH activity as an index of growth. Test compounds present at 2uM
Assay type: functional

**Q.** For `CNC(=O)c1ccccc1Nc1nc(Nc2cccc(CS(C)(=O)=O)c2)ncc1C.O=CO`, which Inhibition is on record?
**A.** Its Inhibition is 95%.

**Q.** How did the Inhibition turn out when `C=Cc1sc(CNCCCNc2cc(=O)c3ccccc3[nH]2)c(C)c1Br` was run?
**A.** Its Inhibition is 35%.

**Q.** Which Inhibition does the source give for `Br.CCCC1N=C(N)N=C(N)N1c1ccc(OC)cc1` (stereo unspecified) here?
**A.** Its Inhibition is 4%.

**Q.** `CCNc1cc(C(=O)N[C@@H](Cc2ccccc2)[C@H](O)CNC2(CCC(C)C)CC2)cc(N2CCCCS2(=O)=O)c1.Cl` was tested. Which Inhibition did it give?
**A.** Its Inhibition is 52%.

**Q.** For `COc1ccc2nccc(N3CCCN(CCNCc4ccc5c(n4)NC(=O)CS5)CC3)c2n1.Cl`, which Inhibition is on record?
**A.** Its Inhibition is 10%.

**Q.** For `O=c1cc(NCCC2CC=CCN2Cc2ccc(Cl)c(Cl)c2)[nH]c2ccccc12` (stereo unspecified), which Inhibition is on record?
**A.** Its Inhibition is 77%.

**Q.** With `O=C(CC(=O)C(F)(F)F)c1ccccc1[N+](=O)[O-]` as the compound, how does the Inhibition read?
**A.** Its Inhibition is 95%.

**Q.** How did the Inhibition turn out when `CCOc1ccc2c(=NN=Cc3cccc(Cl)c3)cc(C)[nH]c2c1` was run?
**A.** The Inhibition was 34%.

**Q.** For `COc1ccc(Nc2nccc(N3CCC(NC(=O)c4cccc(NC(C)=O)c4)C3)n2)cc1` (stereo unspecified), which Inhibition is on record?
**A.** The Inhibition was 84%.

**Q.** For `Cc1cc(Cl)c(Cl)cc1NC(=O)Nc1cccc(C(F)(F)F)c1`, which Inhibition is on record?
**A.** Its Inhibition is 99%.

**Q.** `Cc1cccc2c(/C=C/C(=O)NC3CCC(CCN4CCc5ccc(C#N)cc5CC4)CC3)c[nH]c12.Cl` (stereo unspecified) was tested. Which Inhibition did it give?
**A.** The Inhibition was 49%.

**Q.** How did the Inhibition turn out when `CCCC(N)C(=O)NC1CCN(c2c(F)c(N)c3c(=O)c(C(=O)O)cn4c3c2Oc2ccccc2-4)C1.Cl` (stereo unspecified) was run?
**A.** The Inhibition was 98%.

**Q.** Which Inhibition does the source give for `CC(C)CN(c1nc(C(=O)NNC(=O)[C@H](CC2CC2)NC(=O)c2cc3cc(OCCN4CCCCC4)ccc3o2)cs1)C1CC1` here?
**A.** The Inhibition was 98%.

**Q.** `CCc1ccc(OCc2ccccc2C(=O)Nc2ccc3nc(C)cc(N)c3c2)cc1.Cl` was tested. Which Inhibition did it give?
**A.** The Inhibition was 74%.

**Q.** With `CCc1ccc(O)c(-c2cc(C(=O)Nc3ccc(OC)c(Cl)c3)[nH]n2)c1` as the compound, how does the Inhibition read?
**A.** Its Inhibition is 97%.

**Q.** How did the Inhibition turn out when `CCOC(=O)NC1=NC(C)(C)N(OCCCOc2ccc(C)cc2C)C(NC(=O)OCC)=N1` was run?
**A.** The Inhibition was 98%.

**Q.** With `CN1CCC(C(=O)N(Cc2ccc(-c3ccc(CNCCc4ccc(S(C)(=O)=O)cc4)cn3)cc2)C2Cc3ccccc3C2)CC1.O=C(O)C(F)(F)F` as the compound, how does the Inhibition read?
**A.** Its Inhibition is 49%.

**Q.** With `COc1ccc2[nH]ccc(=NN=Cc3ccc(F)cc3)c2c1` as the compound, how does the Inhibition read?
**A.** The Inhibition was 54%.

**Q.** With `CC(=O)c1ccc(Nc2c(C(N)=O)cnc3cc(-c4c(C)noc4C)ccc23)cc1` as the compound, how does the Inhibition read?
**A.** The Inhibition was 44%.

**Q.** For `Cc1cc(NCCc2ccccc2)nc(NC(=N)Nc2ccc(Cl)cc2)n1`, which Inhibition is on record?
**A.** The Inhibition was 100%.

**Q.** Which Inhibition does the source give for `Cc1ccc(/C=C/C(=O)N2CCC(CCN3CCC(c4c[nH]c5ccccc45)CC3)CC2)cc1C` here?
**A.** The Inhibition was 5%.

**Q.** With `CCC1CCCCN1S(=O)(=O)c1ccc(OC)c(N2CCN(C(=O)C(Cl)(Cl)Cl)CC2)c1` (stereo unspecified) as the compound, how does the Inhibition read?
**A.** Its Inhibition is 29%.

**Q.** For `COC(=O)c1ccc2nc(-c3cc(OC)c(O)c(C(=O)NC4CCN(Cc5ccccc5)CC4)c3)[nH]c2c1`, which Inhibition is on record?
**A.** The Inhibition was 0%.

**Q.** How did the Inhibition turn out when `O=C(Nc1cccc(N2CCC(NCc3cccnc3)CC2)c1)c1cccc(C(F)(F)F)c1` was run?
**A.** Its Inhibition is 2%.

**Q.** Which Inhibition does the source give for `CCCC(C)NC[C@@H](O)[C@H](Cc1ccccc1)NC(=O)c1cc(NCC)cc(N2CCCCS2(=O)=O)c1.Cl` (stereo partly specified) here?
**A.** The Inhibition was 98%.

**Q.** Which Inhibition does the source give for `CC(=O)N[C@H](C(=O)Nc1ccc(-c2cccc(-c3nc4cccc(C)c4[nH]3)c2)cc1)C(C)C` here?
**A.** Its Inhibition is 10%.

**Q.** `CC(C)(C)Oc1ccc(CC2NC3(C(=O)N(Cc4ccc(C(C)(C)C)cc4)c4ccccc43)C3C(=O)N(c4ccc(Br)cc4)C(=O)C23)cc1` (stereo unspecified) was tested. Which Inhibition did it give?
**A.** The Inhibition was 94%.

**Q.** For `Cl.O=C(NCc1ccc(C(=O)N2CCC(N3CCCCC3)CC2)cc1)c1cc(-c2cccc(C(F)(F)F)c2)ccc1O`, which Inhibition is on record?
**A.** The Inhibition was 58%.

**Q.** For `Cc1cccc2nc(-c3cccc(-c4cccc(CNCCCN5CCCC5=O)c4)c3)[nH]c12.O=C(O)C(F)(F)F`, which Inhibition is on record?
**A.** Its Inhibition is 76%.

**Q.** How did the Inhibition turn out when `Cc1nc(N2CCC(C)CC2)c2c3c(sc2n1)CCCC3` was run?
**A.** The Inhibition was 39%.

**Q.** For `Cc1cc(Nc2ccncc2)n2nc(C)c(-c3ccccc3Cl)c2n1`, which Inhibition is on record?
**A.** The Inhibition was 93%.

**Q.** For `COc1ccc(NC(=O)[C@H](CC(C)C)Nc2cc(C)nc(NCCc3ccccc3)n2)cc1.O=C(O)C(F)(F)F`, which Inhibition is on record?
**A.** Its Inhibition is 74%.

**Q.** For `Cc1ccccc1C1CCN(C2CCC(NC(=O)C3=Cc4ccccc4OC3)CC2)CC1` (stereo unspecified), which Inhibition is on record?
**A.** Its Inhibition is 15%.

**Q.** With `Clc1ccc(CNCCCCCCNCc2ccc(Cl)cc2)cc1.O=C(O)c1ccc2ccccc2c1O` as the compound, how does the Inhibition read?
**A.** The Inhibition was 28%.

**Q.** With `Cc1ccc(NC(=O)c2ccc3ncccc3c2)cc1OC1CCN(CCC(C)C)CC1.O=C(O)C(F)(F)F` as the compound, how does the Inhibition read?
**A.** The Inhibition was 48%.

**Q.** `COc1ccc2nccc([C@@H](O)CN3CCC(NS(=O)(=O)c4cc(Br)c(Br)s4)CC3)c2c1` was tested. Which Inhibition did it give?
**A.** Its Inhibition is 36%.

**Q.** For `COc1cc2nc(NCCc3ccccc3)nc(NC(C)c3ccccc3)c2cc1OC` (stereo unspecified), which Inhibition is on record?
**A.** The Inhibition was 100%.

**Q.** For `Clc1ccc(-c2cnc3ccc(NCCc4cccnc4)nn23)cc1`, which Inhibition is on record?
**A.** Its Inhibition is 32%.

**Q.** For `O=C(Nc1ccc([N+](=O)[O-])cc1)Nc1cc(C(F)(F)F)ccc1F`, which Inhibition is on record?
**A.** Its Inhibition is 46%.

**Q.** For `CCC(CC)(Cc1ccccc1)NC(=O)[C@H](CC1CCCCC1)Nc1ccc(C#N)c2ccccc12.O=C(O)C(F)(F)F`, which Inhibition is on record?
**A.** The Inhibition was 76%.
